# Assay outcomes (PubChem BioAssay)
# Hits are enriched below; roughly 5% of the tested compounds scored in any of these assays.
# HCMV antiviral – human cytomegalovirus inhibition. HFF cells, HCMV-luciferase reporter, 72 h; hits give low values. activity change, negative = inhibition, % at 57.5 µM. actives 4.5% (n = 410,000); in the data active = activity change below about -60%; inconclusive = no clear call, values can overlap the other calls; inactive = above about -39%
#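 Compounds were evaluated in HFFs infected with an HCMV luciferase reporter virus (MOI 1 PFU/cell). Luciferase in lysates collected 72 h post infection served as the replication measure.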
# Tb PYK inh – blocks Trypanosoma brucei pyruvate kinase. Q57TT1. TbPYK enzyme, Kinase-Glo Plus ATP luminescence, 45 min. Potency, µM (highest dose often 76.8 µM), inactives show at the top dose activity, negative = inhibition, hits mostly inhibitors. actives 0.12% (n = 410,000); note: potency is the fitted concentration of half-maximal effect; nearly all actives have a fitted effect of over 50% in size
#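 In this concentration-response screen, enzyme-free wells defined baseline while DMSO plates tracked drift. Each reaction combined TbPYK, substrate, compound and 130 uM ADP for 45 min at room temperature. Kinase-Glo Plus luminescence gave the signal.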
# LmPK inhibitor – LmPK (Leishmania mexicana) enzyme inhibition; Q27686; Potency, µM (highest dose often 57.5 µM), for the others: at the highest dose activity change, negative = inhibition, actives largely listed as inhibitors; actives 0.37% (n = 290,000); AID 1721; purified LmPK, Kinase-Glo ATP luminescence, 1 h; note: potency is the fitted concentration of half-maximal effect
# Target sequence (Q27686 whole entry, looked up): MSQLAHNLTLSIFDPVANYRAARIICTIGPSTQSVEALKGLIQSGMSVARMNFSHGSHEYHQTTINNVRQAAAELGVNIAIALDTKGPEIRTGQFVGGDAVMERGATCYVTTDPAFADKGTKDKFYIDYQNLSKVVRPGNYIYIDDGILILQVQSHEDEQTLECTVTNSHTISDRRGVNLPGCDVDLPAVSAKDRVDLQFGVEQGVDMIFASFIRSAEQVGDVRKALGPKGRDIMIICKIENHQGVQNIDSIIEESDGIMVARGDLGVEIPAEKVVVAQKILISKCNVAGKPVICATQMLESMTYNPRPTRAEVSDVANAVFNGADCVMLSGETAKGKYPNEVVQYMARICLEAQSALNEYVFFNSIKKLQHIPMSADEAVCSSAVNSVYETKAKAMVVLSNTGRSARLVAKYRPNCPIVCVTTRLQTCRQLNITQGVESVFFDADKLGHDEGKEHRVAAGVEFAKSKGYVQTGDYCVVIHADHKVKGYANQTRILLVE
#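 ATP generated from ADP (0.1 mM) and PEP (0.5 mM) by 0.1 nM LmPK over 1 h at room temperature (pH 7.2 imidazole buffer) was detected by coupled luciferase luminescence. Values were normalized to uninhibited and no-enzyme wells.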
# Vaccinia Venus – inhibitors of vaccinia virus (Venus reporter); Vaccinia virus Venus reporter expression, fluorescence; Potency, µM (top dose mostly 36.5 µM), for inactives: top-dose activity change, negative = inhibition, hits mostly inhibitors; actives 0.46% (n = 330,000); AID 720580; calls by dose curve; tested in A549 cells; note: potency is the fitted concentration of half-maximal effect; nearly all actives have a fitted effect of over 30% in size
# Vaccinia mCherry – inhibitors of vaccinia virus infection (mCherry reporter signal); Vaccinia virus mCherry reporter infection, fluorescence; Potency, µM (highest dose often 36.5 µM), without a hit: at the highest dose activity change, negative = inhibition, most hits filed as inhibitors; actives 0.63% (n = 310,000); AID 720579; calls by dose curve; tested in A549 cells; note: potency is the fitted concentration of half-maximal effect; nearly all actives have a fitted effect of over 35% in size
# An asterisk follows results filed as active; i = inactive; ? = inconclusive; . = no result given; [ ] = remark or other dose. Unless noted, calls come from the whole dose curve; as a rule, active = well fitted curve in the direction sought with a large enough effect; inconclusive = small, poorly fitted or top-dose-only effect, or another doubt; inactive = no such curve, though single readings can be large; an effect the other way counts as inactive or inconclusive. % is set by controls: 0 for no effect and ±100 for the full control effect.
SMILES,HCMV antiviral,Tb PYK inh,LmPK inhibitor,Vaccinia Venus,Vaccinia mCherry
CC(C)C[C@H]1CN(CCCC[C@H]2CNC(=O)C(=O)N2CCc2ccc(O)cc2)C(=O)C(=O)N1CCc1ccc(O)cc1,7,0%,.,6%,i
Cc1ccc(C(C(=O)NC2CCCC2)N(C(=O)Cc2cccs2)c2ccc3c(c2)OCCO3)cc1 (stereo unspecified),-25,7%,1%,-21%,-6%
NC(CCc1ccccc1)c1csc(Nc2cnccn2)n1 (stereo unspecified),-19,3%,.,?,10µM*
CCc1c(C(=O)Nc2ccncc2)csc1C,-100*,8%,-2%,.,.
CC(C)C[C@H](NC(=O)c1nc[nH]c1C(=O)N1CCNCC1)C(=O)OC(C)(C)C,-19,3%,.,-9%,i
Cc1cc2c(=O)c(C(=O)c3ccncc3)cn(CC(=O)Nc3cccc(C)c3C)c2cc1C,-6,-1%,.,-1%[7.34 µM],-12%[7.34 µM]
CCOC(=O)/C(C#N)=C1/C=C(C)NC(c2ccccc2O)=N1,-103*,-4%,2%,10µM*,?
CC(C)C(=O)Nc1cccc(S(=O)(=O)NC2=NCCC2)c1,-2,0%,.,-9%,i
O=[N+]([O-])c1cc(C(F)(F)F)ccc1Cl,-69*,1%,.,-11%,i
c1ccc(OCCCc2nc(-c3ccccn3)no2)cc1,-106*,-8%,-7%,3%,.
Cc1ccc(CS(=O)Cc2ccc(C(=O)NCc3cccs3)o2)cc1 (stereo unspecified),10,5%,-3%,.,.
O=S(=O)(c1ccc(-c2csc(Nc3ccc(Br)cc3)n2)cc1)N1CCCC1,-73*,0%,5%,?,-28%
CC(=O)Nc1ccc2c3c(cccc13)C(=O)N(c1ccccc1)C2=O,-60*,1%,1%,4%,i
CN1C(=O)CSc2ccc(NC(=O)NCc3cccnc3)cc21,-61*,1%,4%,-10%,-4%
C=CCNC(=O)C(C(=O)OCC)C1CCCCC1 (stereo unspecified),3,2%,3%,0%,-7%
N#CC(=Cc1cccs1)c1nc(-c2ccc(Cl)cc2)cs1,-37,-12%,.,-13%,i
Cc1[nH]c2ccccc2c1/C=C/c1c(C)[nH]c2ccccc12,.,.,.,-21%,-14%
CC(c1ccccc1)N1CCn2c(nc3cc(NC(=O)c4cccs4)ccc32)C1 (stereo unspecified),-73*,-7%,2%,-23%,-9%
COc1ccccc1-c1nnc(SCC(=O)Nc2ccccc2F)o1,110,-2%,.,-9%,-15%
Cc1cccc2nc(-c3ccccn3)c(Nc3ccc(F)cc3)n12,-97*,-1%,.,?,10µM*
COc1ccc(OC)c(NC(=O)CSc2nnc(C3CCCCC3)n2N)c1,4,-5%,.,-8%,-17%
Cc1ccc2c(c1)nnn2C1CCN(S(=O)(=O)c2cccc(S(=O)(=O)N(C)C)c2)CC1,-31,6%,-2%,-24%,-25%
CCN1CCN(CCNC(=O)c2ccc3c(c2)N(Cc2cccc(Cl)c2)C(=O)c2ccccc2S3=O)CC1 (stereo unspecified),-73*,0%,-1%,-30%,-5%
C=CCNC(=O)CC(=O)N/N=C/c1ccc(C(=O)OC)cc1,-67*,-2%,-1%,?,.
Cc1ccc(-n2ncc3c(N4CCN(c5ccccc5)CC4)ncnc32)c(C)c1,-82*,-4%,1%,.,.
SMILES,HCMV antiviral,Tb PYK inh,LmPK inhibitor,Vaccinia Venus,Vaccinia mCherry
CCOC(=O)c1ccc(NC(=O)c2ccc3c(c2)NC(=O)c2ccccc2S3)cc1,15,0%,.,6%,-6%
Cc1nc2ccccc2n(CC(=O)Nc2cc(Cl)cc(Cl)c2)c1=O,-61*,-3%,-5%,-10%,i
COc1cccc(CNC(=O)CSC(=S)N2CCCC2)c1,-28,8%,.,-16%,-21%
COc1cc(NC(=O)c2cccc([N+](=O)[O-])c2)ccc1NC(=O)c1ccco1,-32,2%,12%,-1%,-2%
COc1cc(/C=N/NC(=O)c2cccc(N3CCCC3=O)c2)ccc1O,3,2%,-1%,-11%,i
Cc1cc(C)c(C(=O)/C=C/c2cccs2)c(=O)[nH]1,-64*,-4%,11%,.,.
CC(=O)N1c2ccc(S(=O)(=O)N3CCC(C(=O)Nc4cccc(C(F)(F)F)c4)CC3)cc2CC1C (stereo unspecified),-89*,5%,-9%,-16%[7.34 µM],-14%[7.34 µM]
O=C1C(=Cc2cccc(O)c2O)SC(=S)N1CCCN1CCOCC1,-97*,?,.,?,?
Cn1cc(-c2cc3n(n2)CCC(=O)N3CCCC(=O)Nc2ccccc2Cl)c2ccccc21,-62*,-4%,.,-11%,-24%
CCC(Oc1ccccc1F)C(=O)NCCCn1ccnc1 (stereo unspecified),24,6%,-5%,5%,-12%
C=CC[C@@H](CC(=O)N(CCO)Cc1ccccc1)C(=O)N[C@H](COC(=O)[C@@H](CC=C)Cc1ccc(F)cc1)C(C)(C)C,32,-8%,.,-20%,-15%
CSc1ccc(C2CC(=O)Oc3c2c(=O)n(C)c2ccccc32)cc1 (stereo unspecified),5,-3%,.,-21%,-26%
CCOC(=O)c1nn(-c2ccc(F)cc2)c(C)c1C(C)=O,-79*,2%,-2%,-6%,i
COc1ccc(-c2c(C)nn3c(N4CCCCCC4)cc(C)nc23)cc1OC,-61*,0%,2%,-28%,?
COc1cc(C2N(c3ccccc3)CCN2c2ccccc2)ccc1OC(C)=O,-63*,0%,3%,-16%,.
Nc1ccc(-c2nc3ncccc3o2)c(Cl)c1,103,-1%,-5%,14%,-3%
O=C(N/N=C/c1cccc([N+](=O)[O-])c1)c1cccc2cc[nH]c12,52,5%,0%,-2%,-4%
CC1CCC(C)(NS(=O)(=O)OCC(Cl)(Cl)Cl)CC1 (stereo unspecified),-25,0%,9%,-23%,i
COc1ccc(CCn2c(=N)c(C(=O)NC3CCCC3)cc3c(=O)n4ccccc4nc32)cc1,-101*,0%,0%,-10%,-19%
C(=NN1CCCCCC1)c1ccc2ccccc2n1,-92*,2%,.,-7%,-28%
